Coupling enz: coupling enzyme interference in Giardia aldolase counter-screen; activity change, negative = inhibition, % at 58.2 µM, hits read low; hit rate 0.67% among 290,000; coupling enzyme system counterscreen, AmpLite Red fluorescence; in the data active = activity change below about -30%
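Activity here indicates interference with the coupling reaction, not aldolase inhibition. Compounds at 57.5 uM final met coupling enzymes for 10 min at RT; substrate and AmpLite Red detection followed, with a 525/598 nm fluorescence read after 20 min.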
G9a block: blocks human histone lysine methyltransferase G9a. Q96KQ7. G9a H3K9 monomethylation, AlphaScreen, 2 h. Potency, µM (highest dose often 102 µM), most hits filed as inhibitors. hit rate 8.8% among 350,000; also: nearly all actives have a fitted effect of over 75% in size
Target sequence (Q96KQ7 913-1193 limits assumed): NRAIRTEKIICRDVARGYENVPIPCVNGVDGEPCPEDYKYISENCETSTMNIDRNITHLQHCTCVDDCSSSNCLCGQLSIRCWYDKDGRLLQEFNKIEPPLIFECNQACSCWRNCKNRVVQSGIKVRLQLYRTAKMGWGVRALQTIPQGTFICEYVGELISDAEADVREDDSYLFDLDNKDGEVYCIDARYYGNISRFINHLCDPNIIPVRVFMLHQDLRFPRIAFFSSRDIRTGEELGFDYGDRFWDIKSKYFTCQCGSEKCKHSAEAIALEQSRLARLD
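Chemiluminescent proximity detection of H3K9 monomethylation, read after 10 min bead incubation in the dark. Reaction: 20 nM G9a, 500 nM biotin-H3K9 peptide, 20 uM SAM cofactor, 2 h, room temperature, following 15 min enzyme-compound preincubation.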
Tau ThT inhib: inhibitors of human tau fibril formation, thioflavin T binding; P10636; recombinant tau K18 P301L, heparin-induced fibrillization, ThT fluorescence; Potency, µM (top dose mostly 57.4 µM), actives largely listed as inhibitors; hit rate 2.1% among 270,000; also: nearly all actives have a fitted effect of over 55% in size
Target sequence (P10636 561-689 P618L limits assumed): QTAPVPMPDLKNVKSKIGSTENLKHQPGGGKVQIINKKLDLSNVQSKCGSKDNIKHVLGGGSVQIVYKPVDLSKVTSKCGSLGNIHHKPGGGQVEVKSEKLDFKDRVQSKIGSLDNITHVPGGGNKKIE
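Tau K18 P301L fragment (15 uM unlabeled plus 0.24 uM Alexa 594-labeled) in 100 mM sodium acetate pH 7 with compound, fibrillization induced by 20 uM heparin for 6 hr at 37 C. Thioflavin T (30 uM) added, fluorescence read after 1 hr (ex 450, em 510 nm).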
Tau FP inhib: inhibitors of human tau fibril formation. P10636. K18 P301L tau heparin fibrillization, Alexa594 FP, 6 h. Potency, µM (titrated, usually from 57.7 µM), most hits filed as inhibitors. hit rate 0.39% among 280,000; also: nearly all actives have a fitted effect of over 55% in size
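Recombinant K18 P301L […], labeled with Alexa 594 at 0.24 uM over 15 uM unlabeled; heparin inducer 20 uM final; 37 C, 6 hr; FP endpoint.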
Sfp PPTase inh: inhibitors of Bacillus subtilis Sfp phosphopantetheinyl transferase | Q9F4F7 | Potency, µM, hits mostly inhibitors | Biochemical Sfp PPTase activity, qHTS | hit rate 3.5% among 310,000 | AID 1490;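 also: the enzyme is Sfp with the accession as filed and its product quenches rhodamine fluorescence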
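With Hepes-Na pH 7.6 buffer containing 10 mM MgCl2, Sfp (15 nM) modified BHQ-2-YbbR (12.5 uM) using rhodamine-CoA (5 uM). Two reads 30 minutes apart at 525/598 nm yielded each well's rate.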
Tau fluor counter: counter-screen for tau fibril formation inhibitors; tau K18 P301L Alexa594 fluorescence, heparin fibrillization; Potency, µM (doses to about 57.7 µM); hit rate 0.93% among 280,000; also: nearly all actives have a fitted effect of over 55% in size
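Human tau K18 P301L (15 uM unlabeled, 0.24 uM Alexa 594-labeled) in 100 mM sodium acetate pH 7 with 20 uM heparin, 6 hr at 37 C. ThT 30 uM added, 1 hr ambient; Alexa 594 FP and total fluorescence read at 555/632 nm.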
Large screens that a line does not name were inactive; ! = not confirmed by another sample; [ ] = another dose, or the depositor's remark. Hits are enriched below; roughly 11% of the tested compounds scored in any of these assays. Unless noted, calls follow the shape of the dose curve; as a rule, active = well fitted curve in the direction sought with a large enough effect; inconclusive = small, poorly fitted or top-dose-only effect, or another doubt; inactive = no such curve, though single readings can be large; an effect the other way counts as inactive or inconclusive.

COc1ccc(/C=c2/sc3nc(-c4ccccc4)c(-c4ccccc4)n3c2=O)cc1	G9a block 14.1µM, Tau ThT inhib inconclusive
Cc1ccc(-n2c(SCc3ccccc3F)nc3[nH]ncc3c2=O)cc1Cl	none (no result: Coupling enz, Sfp PPTase inh)
O=C(NNC(=S)NC(=O)c1ccccc1[N+](=O)[O-])c1ccccc1O	Tau ThT inhib inconclusive
c1ccc(-c2ccccc2OCCOCCN2CCc3ccccc3C2)cc1	Tau ThT inhib inconclusive
COc1ccc(NC2CCCN(Cc3cccc4cnccc34)C2)cc1 (stereo not drawn)	G9a block 45µM (no result: Tau ThT inhib, Tau FP inhib, Tau fluor counter)
O=C(CCSc1nc2ccccc2o1)N1CCOCC1	G9a block 14.1µM
O=C1c2oc3ccc(Cl)cc3c(=O)c2C(c2ccco2)N1CCN1CCOCC1 (stereo not drawn)	G9a block 11.2µM, Tau ThT inhib inconclusive
CCOC(=O)N1CCC(N2C(=O)c3ccccc3C2Nc2ccc(S(=O)(=O)N3CCOCC3)cc2)CC1 (stereo not drawn)	G9a block 45µM
Cc1nc2nc(NC(=O)c3cccc(Cl)c3)[nH]n2c(=O)c1Cc1ccccc1	none (no result: Coupling enz, Sfp PPTase inh)
COc1ccc(CCN(C)CCC(=O)Nc2ccc(C)cc2)cc1OC	none
O=C(N/C=C\c1ccccc1)NCc1ccc(Cl)cc1	G9a block inconclusive
COc1ccccc1N1CCN(Cc2cccs2)CC1	G9a block 6.3µM, Tau ThT inhib inconclusive
Cc1nn(-c2ccc(N3CCCCC3)nn2)c(C)c1CCC(=O)Nc1ccc(F)cc1F	Tau ThT inhib inconclusive (no result: Coupling enz, Sfp PPTase inh)
CCCCC(=O)NC1=C(C(=O)OC)SCC1	G9a block 4.5µM
O=C(CCc1c[nH]c2ccccc12)NCc1ccncc1	G9a block 50µM (no result: Tau ThT inhib, Tau FP inhib, Tau fluor counter)
Cc1nc(N)sc1-c1csc(Nc2ccc(S(N)(=O)=O)cc2)n1	G9a block inconclusive (no result: Tau ThT inhib, Tau FP inhib, Tau fluor counter)
Cc1ccc(CNC(=O)Cn2nc(N3CCN(c4ccccc4)CC3)ccc2=O)cc1	none (no result: Coupling enz, Sfp PPTase inh)
CCCCCCCC1=CC2=CC(=O)C(C)(OC(C)=O)C(=O)C2=CN1CCc1ccccc1 (stereo not drawn)	G9a block 40µM, Tau ThT inhib inconclusive
Cc1nnc(SCCN2CCOCC2)n1C	G9a block 35µM, Sfp PPTase inh inconclusive
O=C(Nc1ccc(N2CCCCCC2)cc1)c1ccccc1Cl	G9a block 2.5µM, Tau ThT inhib inconclusive, Tau fluor counter inconclusive
CCCCCOC(=O)CSc1nc2c(c(=O)[nH]c(=O)n2C)n1Cc1ccc(Cl)cc1	G9a block 40µM, Sfp PPTase inh inconclusive
Cc1ccccc1CN1CCN(Cc2ccccc2C(F)(F)F)CC1	G9a block 2.8µM, Sfp PPTase inh inconclusive
Cc1cc(C)cc(NC(=S)N(Cc2ccc(Cl)cc2)Cc2ccc(C(=O)O)cc2)c1	none
CC(OCc1ccccc1)C(NC(=O)OC(C)(C)C)C(=O)NC1COC2CC(n3cc(F)c(=O)[nH]c3=O)OC12 (stereo not drawn)	none (no result: G9a block, Tau ThT inhib, Tau FP inhib, Tau fluor counter)
CC(=O)c1cccc(NC(=O)C2=CN3CCS(=O)(=O)N=C3C=C2)c1	none (no result: Coupling enz, Tau ThT inhib, Tau FP inhib, Sfp PPTase inh, Tau fluor counter)
COc1ccc(-c2noc(CSc3nnc(-c4ccncc4)n3-c3ccc(C)cc3)n2)cc1	Tau ThT inhib inconclusive (no result: Coupling enz, Sfp PPTase inh)
CCOc1ccc2nc(N3C(=O)/C(=C/c4ccccc4)NC3=S)sc2c1	Tau ThT inhib 3.55µM, Tau FP inhib inconclusive, Tau fluor counter inconclusive
O=C(O)CCCCCN1C(=O)/C(=C\c2cn(-c3ccccc3)nc2-c2cccs2)SC1=S	G9a block 16µM, Tau ThT inhib 14µM, Sfp PPTase inh inconclusive
CCOC(=O)C1CCCN(C(=O)c2ccc3nc(-c4cccc(OC)c4)oc3c2)C1 (stereo not drawn)	none (no result: Tau ThT inhib, Tau FP inhib, Tau fluor counter)
Cc1noc(C)c1CSc1nnc(-c2ccccc2)n1Cc1ccco1	Tau FP inhib inconclusive, Sfp PPTase inh inconclusive
Cc1ccc(CNC(=O)c2ccc3c(=O)[nH]c4c(C(=O)NCC5CCCO5)sc(=S)n4c3c2)cc1 (stereo not drawn)	G9a block inconclusive, Tau ThT inhib 8.9µM, Sfp PPTase inh inconclusive, Tau fluor counter inconclusive
COc1cc2c(cc1OC)C(c1c[nH]c3ccccc13)NCC2 (stereo not drawn)	none (no result: G9a block)
Cc1cc(=O)oc2cc(NC(=O)c3cc([N+](=O)[O-])ccc3N3CCOCC3)ccc12	G9a block 40µM
COc1ccc(-n2c(-c3ccc(F)cc3)cnc2SCC(=O)NCc2ccco2)cc1	G9a block inconclusive, Tau ThT inhib inconclusive
COc1cc2c(cc1OC)CN(c1ccc([N+](=O)[O-])cc1C#N)CC2	G9a block inconclusive, Tau ThT inhib inconclusive, Tau fluor counter inconclusive
COc1ccc(CNC(=O)[C@@H](C)NC(=O)[C@@H]2Cc3ccccc3CN2)cc1	none (no result: Tau ThT inhib, Tau FP inhib, Tau fluor counter)
CCn1cnc2cc(NCc3ccc(Br)cc3)ccc21	G9a block 12.6µM (no result: Tau ThT inhib, Tau FP inhib, Tau fluor counter)
